# Shown are actives, neighbours in structure and some others; about 19% of the full set was active somewhere.
# ELG1 repair inh: inhibitors of ELG1-dependent DNA repair in HEK293T cells. HEK293T ELG1-luciferase reporter, luminescence, 16 h; DNA damage induced by 5-fluorouridine. Potency, µM (doses to about 46.1 µM), inactives show at the top dose activity change, negative = inhibition, usual class: inhibitors. 2.3% of 330,000 active; note: potency is the fitted concentration of half-maximal effect; nearly all actives have a fitted effect of over 55% in size
#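 Luminescence from the luciferase reporter, measured 30 min after ONE-Glo reagent at room temperature, was the read-out. Beforehand, 2,000 cells per well were exposed for 16 hr at 37 °C to 5-fluorouridine together with compound or vehicle.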
# TDP1 cell CPT: DT40-hTDP1 cell growth loss with CPT; Potency, µM (series often up to 46.2 µM), without a hit: top-dose activity change, negative = growth inhibition, usual class: inhibitors; AID 686979; 12% of 420,000 active; chicken DT40 Tdp1-/-;hTDP1 cells + 20 nM CPT, ATP luminescence, 48 h; note: potency is the fitted concentration of half-maximal effect; nearly all actives have a fitted effect of over 55% in size
#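 Chicken DT40 Tdp1-/- cells stably complemented with human TDP1 were seeded at 400 cells/well in medium containing 20 nM camptothecin, exposed to pin-transferred compounds, and grown at 37 °C for at least 48 hr. Viability was read as ATP luminescence.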
# TDP1 cell noCPT: qHTS for Inhibitors of human tyrosyl-DNA phosphodiesterase 1 (TDP1): qHTS in cells in absence of CPT. DT40 Tdp1-/- hTDP1 cells, no CPT, ATP luminescence, 48 h. Potency, µM (top dose mostly 46.2 µM), for the others: top-dose activity change, negative = growth inhibition, most hits filed as inhibitors. 15% of 420,000 active. AID 686978, 2013; note: potency is the fitted concentration of half-maximal effect; nearly all actives have a fitted effect of over 55% in size
#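 DT40 Tdp1-/-;hTDP1 cells, no CPT (DMSO vehicle only), 400 cells/well; compounds pin-transferred; ≥48 hr, 37 °C; CellTiter-Glo 30 min RT dark, luminescence read.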
# HT1080-NT tox: kills 2HG-producing HT-1080-NT fibrosarcoma cells; HT-1080-NT fibrosarcoma viability, CellTiter-Glo ATP luminescence, 48 h; Potency, µM (doses to about 46.1 µM), without a hit: at the top dose activity, negative = less viability, hits mostly cytotoxic; 1.6% of 360,000 active;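 note: NT is the 2HG producing partner of a matched IDH1 knockdown line; potency is the fitted concentration of half-maximal effect; 0% = DMSO-treated cells and -100% = media-only wells without cells; nearly all actives have a fitted effect of over 55% in size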
#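 Compounds were tested in concentration-response format on HT-1080-NT cells for 48 hours at 37 degrees C. Cell viability came from CellTiter-Glo luminescence; curves were classified by r2, response magnitude and activity.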
# IL1B secr inh: blocks inflammasome-driven IL-1 beta release | activity change, % at 57.5 µM | 4.7% of 360,000 active | THP-1 LPS/ATP IL-1B secretion, AlphaLISA, 16 h; active compounds read low; in the data active = activity change below about -50%; inconclusive = mostly about -30% to -49%
#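 Secreted IL-1B measured by AlphaLISA bead assay after 16 h compound exposure of THP-1 cells; compounds (final up to 57.5 uM) added 1 h before LPS (250 ng/mL) and ATP (1.25 mM) stimulation; lower signal means less secretion.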
# HT1080 IDH1KD tx: toxicity to HT-1080 IDH1 knockdown cells (counter line) | Potency, µM (series often up to 46.1 µM), for inactives: at the highest dose activity, negative = toxicity, most hits filed as cytotoxic | 2% of 360,000 active | HT-1080 IDH1 knockdown viability, ATP luminescence, 48 h;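 note: potency is the fitted concentration of half-maximal effect; 0% = DMSO wells and -100% = cell-free medium wells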
#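 After a 2 h attachment period, IDH1KD HT-1080 cells took pin-transferred compound for 48 h at 37 °C; ATP-based luminescence after 10 min room-temperature reagent incubation reported viability.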
# Numbers without * were called inactive; ? = inconclusive; · = not tested or not shown; ! = not confirmed by another sample; [ ] = another dose, or the depositor's remark. Unless noted, calls come from the whole dose curve; as a rule, active = well fitted curve in the direction sought with a large enough effect; inconclusive = small, poorly fitted or top-dose-only effect, or another doubt; inactive = no such curve, though single readings can be large; an effect the other way counts as inactive or inconclusive. Unless noted, % is set by controls: 0 for no effect and ±100 for the full control effect.
SMILES,ELG1 repair inh,TDP1 cell CPT,TDP1 cell noCPT,HT1080-NT tox,IL1B secr inh,HT1080 IDH1KD tx
O=C(Cc1ccc(Cl)cc1)NNC(=O)c1ccco1,28%,7%,28%,15%,24,-2%
Cc1csc(N/N=C/c2ccccc2F)n1,?,?,-10%,-18%,42,-15%
CCc1ccccc1NC(=O)c1ccc2c(c1)nnn2C1CCCC1,·,26µM*,?,·,·,·
O=C(c1cc(-c2ccccn2)nc2ccccc12)N1CCN(c2ncccn2)CC1,-10%,-26%,?,2%,4,-2%
CCOC(=O)c1c(-c2ccc(OC)cc2)csc1NC(=O)CSc1ccccc1,-13%,?,?,1%,-12,-4%
COc1ccccc1CNC(=O)C(=O)NCC1CCCN1S(=O)(=O)c1cc(C)ccc1C (stereo not given),·,?,?,0%,19,-1%
Fc1ccc(Sc2cc(Cl)c(-c3ccccc3)nn2)cc1,1%,10%,-12%,-5%,0,4%[9.24 µM]
COc1ccc(C(C(=O)NC(C)(C)C)n2c(-c3ccc(=O)[nH]c3)nc3ccccc32)cc1 (stereo not given),·,9.2µM*,8.2µM*,13µM*,-6,8.2µM*
COc1ccc(NS(=O)(=O)c2ccc(C)c(C(=O)NC3CCN(Cc4ccccc4)CC3)c2)cc1,-19%,16µM*,?,-3%,12,-17%
COc1ccc(-c2cc(C(F)(F)F)c3c(N)c(C(=O)NCCSC)sc3n2)cc1,0%,?,?,4%,8,7%
CCCCC1=NN(C(=O)c2ccco2)C(O)(C(F)(F)F)C1 (stereo not given),-4%,0.52µM*,0.52µM*,-25%,42,?
CCOc1ccccc1NC(=O)Cn1c(=O)n(-c2ccc(F)cc2)c(=O)c2sc3ccccc3c21,·,2%,?,·,·,·
OC(c1cccnc1)c1ccc2c(c1)CN(Cc1cn(-c3ccccc3)nc1-c1ccccc1)CCO2 (stereo not given),·,-9%[9.04 µM],?,·,·,·
O=S(=O)(c1ccccc1)N1CCN(c2ncnc3sc(-c4ccccc4)cc23)CC1,?,21µM*,12µM*,-8%,-21,-4%
Cc1cccc(OCC(=O)N(Cc2ccccc2)c2c(N)n(Cc3ccccc3)c(=O)[nH]c2=O)c1,19%,18µM*,?,-3%,?,-13%
O=C(Cn1c(=O)n(-c2ccc(Cl)cc2)c(=O)c2c3c(sc21)CCC3)c1ccc(F)cc1,·,8.2µM*,9.2µM*,·,·,·
NC(N)=N/N=C/c1ccc(Cl)cc1Cl,-2%,16µM*,23µM*,?,-99*,16µM*
COc1ccc(NC(=O)C2CCCN(S(=O)(=O)c3ccc(F)cc3)C2)cc1 (stereo not given),·,15µM*,15µM*,·,·,·
CC1CCCC(C)N1C(=O)CSc1nnc(COc2ccccc2)n1-c1ccccc1 (stereo not given),-18%,?,21µM*,-19%,-22,-1%
O=C(Cn1nc2n(c1=O)-c1ccccc1SC2)N/N=C/c1cccnc1,0%,-2%,-4%,-2%,55,8%
Cc1cccc(C(=O)NC2(C(F)(F)F)N=C(c3ccccc3)N(C3CCCCC3)C2=O)c1 (stereo not given),·,-8%,-3%,·,·,·
CCOc1ccccc1N1CCN(c2nc3ccccc3nc2C(C#N)C(=O)OC)CC1 (stereo not given),-20%,23µM*,15µM*,9%,18,10%
CCOC(=O)N1CCN(C(=O)Cn2nc(C)n3nc(-c4ccc(OC)cc4)cc3c2=O)CC1,-2%,?,?,6%,4,16%
Cc1nc(C(=O)Nc2ccc(Cl)cc2)sc1C1(C)CC(c2cccc([N+](=O)[O-])c2)=NO1 (stereo not given),·,?,?,5%,-6,-12%
Cn1c(N)c(C(=O)COC(=O)c2cc(C3CC3)nc3ccccc23)c(=O)n(C)c1=O,?,13µM*,18µM*,1%,-4,2%
SMILES,ELG1 repair inh,TDP1 cell CPT,TDP1 cell noCPT,HT1080-NT tox,IL1B secr inh,HT1080 IDH1KD tx
CCN(CC)c1ccc(-c2nc(-c3ccccn3)no2)cc1[N+](=O)[O-],·,-7%,16µM*,·,·,·
CCC(C)Sc1ccc(-c2nc3cnccn3c2NC2CCCCC2)cc1 (stereo not given),?,?,16µM*,?,-52*!,?
O=C(OCCOc1ccccc1)c1n[nH]c2ccccc12,?,-5%,-10%,-4%,2,-1%
NC(=O)c1ccc(S(=O)(=O)N2CCSCC2)cc1,-10%,-9%,4%,7%,22,27%
O=C(CSc1nc2ccccc2c(=O)n1-c1ccccc1Cl)Nc1cccc(S(=O)(=O)N2CCOCC2)c1,-21%,15µM*,?,-6%,-12,-9%
CCN(Cc1ccncc1)C(=O)c1cc(COc2ccc(F)cc2F)on1,9%,?,-49%,-3%,?,-12%
CC(=O)Nc1cccc(NC(=O)CSc2ccc(-c3ccccn3)nn2)c1,4%,?,?,-20%,115,?
O=C(/C=C/c1cccs1)Nc1ccncc1,?,-8%,?,17%,?,-1%
CCN1C(=O)c2cccc3c(S(=O)(=O)N4CCC(C)CC4)ccc1c23,?,?,?,-9%,107,-16%
CC(C)COc1ccc(C/C(N)=N/n2cnnc2)cc1,?,5.2µM*,5.8µM*,-6%,11,-9%
CCOc1ccc(CNC(=O)CN2C(=O)C3CCCCN3c3ccc(C(=O)N4CCCC4)cc32)cc1 (stereo not given),·,-27%,?,·,·,·
CCOc1ccc2oc(=O)cc(CN3CCN(Cc4ccc(F)cc4)CC3)c2c1,·,16µM*,23µM*,·,·,·
